Sampled rows, rich in hits. Any-hit rate of the full collection: about 3.2%.
PfGluPho inh = PfG6PD (Plasmodium falciparum) enzyme inhibition. AID 504690. 350,000 tested, 0.78% active. PfGluPho enzyme, NADPH resazurin-diaphorase fluorescence. inhibition, % at 20 µM;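 active = inhibition reaching at least a set limit at 20 µM in the primary screen, cut at about 59% in these data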;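 also: 0% = DMSO wells with substrate and 100% = DMSO wells lacking glucose-6-phosphate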
CRFR2-BP ag = agonists of human CRF-binding protein/CRF-R2 receptor complex | AID 588473 | HEK293 CRF-R2/CRF-BP, calcium dye fluorescence (FLIPR); percent of saturating CRF peptide response | 350,000 tested, 0.46% active | activation, % at 13.2 µM;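 active = activation of at least 50%, plus an integration ratio under a set limit after plate pattern correction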;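 also: plate controls were neutral control wells without compound for no effect and CRF at EC100 for full effect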
H9c2 protect = modulators protecting cardiomyocytes from myocardial damage. protection from H2O2 cell death, % at 20 µM. H9c2 cardiomyocytes, H2O2 injury protection, ATPLite, 2 h. AID 588492. 360,000 tested, 0.63% active;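 active = compounds giving at least 50% protection of heart cells from peroxide-induced death in the single-dose screen, raw or plate-pattern-corrected value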;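 also: 0% = DMSO wells with peroxide and 100% = DMSO wells without peroxide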
aDG glyco act = increases alpha dystroglycan glycosylation. activation, % at 10 µM. 360,000 tested, 0.22% active. AID 624168. Pro5-aDG cells, alpha-DG glycosylation AlphaScreen (IIH6); 0% Pro5, 100% B10-LARGE cell signal;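 active = activation of at least 8% versus controls, or a plate z-score of at least 8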;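 also: Pro5 are CHO cells carrying HIG-tagged alpha-DG that lacks glycosylation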
FAS TE block = FAS thioesterase (human) inhibition; P49327; recombinant FAS-TE, OMFH fluorogenic substrate, fluorescence endpoint; inhibition, % at 15 µM; 360,000 tested, 0.67% active; AID 602261;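 active = compounds whose normalised, plate-corrected inhibition of enzyme fluorescence in the single-dose primary screen is 50% or more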;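 also: 0% = DMSO with enzyme and 100% = substrate without enzyme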
CRFBP-R2 block = blocks CRF-induced signaling of the CRF-BP/CRF-R2 complex; AID 588475; inhibition, % at 11.8 µM; 350,000 tested, 0.59% active; HEK293 CRF-R2/CRF-BP, CRF-induced calcium fluorescence;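 active = inhibition of the ligand-induced calcium signal above about 50% at the single tested concentration, limit read from the data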
PfGluPho conf = confirmation of Plasmodium falciparum G6PD inhibitors | inhibition, % at 20 µM | shares compounds with PfGluPho inh | recombinant PfGluPho, NADPH-diaphorase-resazurin fluorescence | AID 504753 | 2,400 tested, 34% active;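 active = inhibition of at least 50% at 20 µM in any single replicate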;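 also: 0% = DMSO with substrate and 100% = DMSO lacking glucose-6-phosphate substrate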
Diaph ctr 10uM = inhibits diaphorase or oxidizes, flagging false PfG6PD hits | AID 504862 | shares compounds with PfGluPho inh | 820 tested, 39% active | inhibition, % at 20 µM | diaphorase-coupled resazurin reduction, fluorescence, NADPH 10 uM;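 active = average inhibition reaching 50% or more with the compound at 20 µM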;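 also: resorufin red fluorescence formed as diaphorase reduces resazurin using NADPH; 0% = DMSO with enzyme and 100% = DMSO without enzyme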
Diaphorase 30uM = inhibits diaphorase or oxidizes, flagging false PfG6PD hits; Diaphorase/resazurin coupled assay, resorufin fluorescence, 30 uM NADPH; shares compounds with PfGluPho inh; 820 tested, 29% active; inhibition, % at 20 µM;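 active = inhibition averaging 50% or more, tested at 20 µM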;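 also: 0% = DMSO with enzyme and 100% = DMSO wells lacking diaphorase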
* = called active by the depositor.

`C=CCn1c(N)c(C(=O)NCCC2=CCCCC2)sc1=S` gave PfGluPho inh 69*, CRFR2-BP ag 0, H9c2 protect 0, aDG glyco act 0, FAS TE block 19, CRFBP-R2 block -39 and PfGluPho conf 29.
`CCCCCCn1c(=O)n2n(c1=O)[C@@H]1CN(S(=O)(=O)c3ccc(C)cc3)C[C@]1(O)[C@@H](OC(=O)NCc1ccccc1)C2` gave PfGluPho inh 67*, CRFR2-BP ag 4, H9c2 protect 0, aDG glyco act 0, FAS TE block 17, CRFBP-R2 block -1 and PfGluPho conf -15.
Screening O=[N+]([O-])c1ccc(Oc2cccc3cccnc23)c(Cl)c1 returned PfGluPho inh 111*, CRFR2-BP ag -3, H9c2 protect -6, aDG glyco act 0, FAS TE block 12, CRFBP-R2 block 0, PfGluPho conf 80*, Diaph ctr 10uM 72* and Diaphorase 30uM 60*.
`COc1cc(/C=C/C(=O)OC(C)C(=O)c2ccccc2)cc(OC)c1OC` (stereo unspecified) gave PfGluPho inh -8, CRFR2-BP ag -1, H9c2 protect -3, aDG glyco act 0, FAS TE block 12 and CRFBP-R2 block 12.
`O=C(O)c1cc([N+](=O)[O-])ccc1N1CCCCC1` gave PfGluPho inh -4, CRFR2-BP ag -3, H9c2 protect 8, aDG glyco act 0, FAS TE block -7 and CRFBP-R2 block -3.
`Nc1nc2ccccc2n1/N=C/c1ccc(-c2ccccc2)o1` gave PfGluPho inh 80*, CRFR2-BP ag -2, H9c2 protect 29, aDG glyco act 0, FAS TE block 46, CRFBP-R2 block -18 and PfGluPho conf 13.
Screening Cc1ccc(-c2cc(C(=O)N/N=C/c3cccnc3)c3ccccc3n2)cc1C returned PfGluPho inh 28, CRFR2-BP ag 1, H9c2 protect -11, aDG glyco act 0, FAS TE block 12 and CRFBP-R2 block -7.
For Cc1ccc(-c2ccc(/C=C/C(=O)c3ccccc3)o2)cc1 the results were PfGluPho inh 11, CRFR2-BP ag 28, H9c2 protect -1, aDG glyco act 0, FAS TE block 14 and CRFBP-R2 block -47.
Screening CC1=CC(C)(C)Nc2ccc(OC(=O)CN3C(=O)c4cccc5cccc(c45)C3=O)cc21 returned PfGluPho inh 91*, CRFR2-BP ag 19, H9c2 protect -4, aDG glyco act 1, FAS TE block 18, CRFBP-R2 block -15, PfGluPho conf 85*, Diaph ctr 10uM 39 and Diaphorase 30uM 25.
O=c1[nH]c2c(c(=O)[nH]1)CCCCCC2 was read as PfGluPho inh 2, CRFR2-BP ag 1, H9c2 protect -6, aDG glyco act 0, FAS TE block -3 and CRFBP-R2 block 1.
Screening CC1=NN(c2nc(N)nc(/C(C#N)=C/c3ccc([N+](=O)[O-])o3)n2)C(C)(C)C1 returned PfGluPho inh 69*, CRFR2-BP ag 38, H9c2 protect -14, aDG glyco act 0, FAS TE block 8, CRFBP-R2 block -78 and PfGluPho conf 26.
`NC(=O)c1ccsc1NC(=O)CS(=O)(=O)c1ccc(F)cc1` gave PfGluPho inh -3, CRFR2-BP ag 0, H9c2 protect 4, aDG glyco act 0, FAS TE block -6 and CRFBP-R2 block 1.
For CCOC(=O)c1ccc(/[N+]([O-])=C/c2ccccc2)cc1 the results were PfGluPho inh 90*, CRFR2-BP ag -1, H9c2 protect -1, aDG glyco act 0, FAS TE block -3, CRFBP-R2 block -5, PfGluPho conf 97*, Diaph ctr 10uM 49 and Diaphorase 30uM 8.
Cc1cc(Cl)ccc1OCCNC(=S)NC(=O)c1cccnc1 was read as PfGluPho inh -27, CRFR2-BP ag -6, H9c2 protect -4, aDG glyco act 0, FAS TE block 3 and CRFBP-R2 block -50.
For CCCCCn1c(N2CCC(Cc3ccccc3)CC2)nc2c1c(=O)[nH]c(=O)n2C the results were PfGluPho inh 66*, CRFR2-BP ag 0, H9c2 protect -12, aDG glyco act 0, FAS TE block 24, CRFBP-R2 block -65 and PfGluPho conf -12.
Screening O=C(COC(=O)c1cccc(Br)c1)NC1CCCCCCC1 returned PfGluPho inh 14, CRFR2-BP ag -1, H9c2 protect 3, aDG glyco act 0, FAS TE block 12 and CRFBP-R2 block -26.
O=C(NCc1ccccc1)C(c1ccccc1)n1c(C2CC2)nc2ccccc21 (stereo unspecified) was read as aDG glyco act 0.
`CCCCCCCCCCSc1n[nH]c(NC(C)=O)n1` gave PfGluPho inh 0, CRFR2-BP ag -1, H9c2 protect 1, aDG glyco act 0, FAS TE block -11 and CRFBP-R2 block -12.
`Clc1ss/c(=N\c2ccccn2)c1Cl` gave PfGluPho inh 64*, CRFR2-BP ag -2, H9c2 protect 7, aDG glyco act 0, FAS TE block -1, CRFBP-R2 block 17 and PfGluPho conf -6.
`O=C(Nc1sc2c(c1C(=O)O)CCCCC2)c1ccccc1F` gave PfGluPho inh 62*, CRFR2-BP ag 0, H9c2 protect -9, aDG glyco act 1, FAS TE block 0, CRFBP-R2 block 24 and PfGluPho conf 40.
For CCOC(=O)c1sc(=S)n(-c2ccc(C)cc2)c1N the results were PfGluPho inh 67*, CRFR2-BP ag -2, H9c2 protect -2, aDG glyco act 0, FAS TE block 5, CRFBP-R2 block 3 and PfGluPho conf 32.
Cc1ccc2nc(SCC(=O)c3ccc(Cl)s3)[nH]c2c1 was read as PfGluPho inh 62*, CRFR2-BP ag 0, H9c2 protect -5, aDG glyco act 0, FAS TE block 8, CRFBP-R2 block -32 and PfGluPho conf 5.

Source: PubChem
